KCNH2 3.1 inh = inhibitors of human KCNH2 3.1 potassium channel isoform | U2OS KCNH2 3.1, thallium flux FluxOr; active compounds read low | actives 0.95% (n = 340,000) | activity change, % (tested at about 1.8 µM);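 active = maximum activity change below -70%; inconclusive = maximum activity change from -70% to -50%; inactive = maximum activity change above -50%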;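 also: thallium influx rate constant from kinetic fluorescence after stimulation buffer; % is scaled to controls: 0 for no effect and ±100 for the full control effect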
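Channel expression came from 3.1 mutant virus (1.77 x 10^8 /mL) applied to suspended U2OS cells for 4 h. Flux was tracked with FluxOr dye plus Red40 quencher, and kinetic rate constants normalized to controls.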
GLS inhibitor = glutaminase GLS (human) inhibition. AID 624170. GLS enzymatic activity, qHTS titration. Potency, µM (top dose mostly 45.5 µM), for the others: at the highest dose activity change, negative = inhibition, usual class: inhibitors. actives 0.21% (n = 410,000). O94925; also: potency is read from the fitted curve at half-maximal effect; % is scaled to controls: 0 for no effect and ±100 for the full control effect
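Glutamate formation by hKGA was monitored fluorometrically using coupled glutamate oxidase, HRP and Amplex Red. Substrate was added as 1 mM L-glutamine solution; incubation was 30 min at RT after an initial read.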
KCNH2 WT inh = blocks the wildtype human KCNH2 potassium channel. actives 0.37% (n = 340,000). Q12809. U2OS, BacMam KCNH2, thallium flux FluxOr; active compounds read low. activity change, % at 1.84 µM;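 active = maximum activity change below -70%; inconclusive = maximum activity change between -70% and -50%; inactive = maximum activity change above -50%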; also: % is scaled to controls: 0 for no effect and ±100 for the full control effect
Target sequence (Q12809 whole entry, looked up): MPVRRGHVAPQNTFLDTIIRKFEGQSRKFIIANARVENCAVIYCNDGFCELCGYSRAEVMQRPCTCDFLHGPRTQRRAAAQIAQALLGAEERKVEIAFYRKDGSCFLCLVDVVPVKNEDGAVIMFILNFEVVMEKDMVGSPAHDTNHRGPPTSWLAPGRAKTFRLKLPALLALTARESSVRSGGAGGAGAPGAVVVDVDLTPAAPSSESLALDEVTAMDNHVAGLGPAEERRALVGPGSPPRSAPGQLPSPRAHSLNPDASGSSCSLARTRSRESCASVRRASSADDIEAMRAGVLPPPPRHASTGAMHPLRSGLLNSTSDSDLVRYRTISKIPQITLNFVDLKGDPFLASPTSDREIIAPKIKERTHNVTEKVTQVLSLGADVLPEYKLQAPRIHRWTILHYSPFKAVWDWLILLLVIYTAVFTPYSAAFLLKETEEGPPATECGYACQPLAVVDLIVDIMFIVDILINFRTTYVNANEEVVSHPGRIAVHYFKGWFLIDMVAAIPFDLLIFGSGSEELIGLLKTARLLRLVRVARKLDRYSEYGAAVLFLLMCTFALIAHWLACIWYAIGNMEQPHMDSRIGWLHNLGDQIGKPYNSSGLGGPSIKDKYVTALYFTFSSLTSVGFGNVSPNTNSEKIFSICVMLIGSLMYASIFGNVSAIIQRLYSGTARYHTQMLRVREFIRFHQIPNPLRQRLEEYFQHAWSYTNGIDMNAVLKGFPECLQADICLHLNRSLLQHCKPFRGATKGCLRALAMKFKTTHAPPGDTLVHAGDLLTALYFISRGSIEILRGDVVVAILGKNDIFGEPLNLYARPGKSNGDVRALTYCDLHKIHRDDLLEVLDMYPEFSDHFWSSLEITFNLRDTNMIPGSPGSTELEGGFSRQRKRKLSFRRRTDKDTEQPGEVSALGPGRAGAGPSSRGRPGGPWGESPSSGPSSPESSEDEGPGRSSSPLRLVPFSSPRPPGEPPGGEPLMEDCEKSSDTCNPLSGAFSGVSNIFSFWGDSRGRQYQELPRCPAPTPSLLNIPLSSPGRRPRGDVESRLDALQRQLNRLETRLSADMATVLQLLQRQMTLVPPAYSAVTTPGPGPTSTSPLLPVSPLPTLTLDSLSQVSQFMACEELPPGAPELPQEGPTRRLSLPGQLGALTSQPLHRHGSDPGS
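U2OS cells were transduced with wild-type KCNH2 virus (2.03 x 10^8 / mL) for 4 h at room temperature, then cultured overnight at 37 C. Thallium flux was read with FluxOr dye. Rate constants were normalized to DMSO controls.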
GLP-1R agonist = agonists of human GLP-1 receptor; AID 624172; P43220; HEK293 GLP-1R CRE-luciferase, luminescence, 4-6 h; cells express a hypersensitive GLP-1R form; actives 0.007% (n = 380,000); Potency, µM (series often up to 45.6 µM), for the others: at the highest dose activation, hits mostly activators; also: potency is read from the fitted curve at half-maximal effect; % of control where 0% means no effect
GLP1R inv ag = acts as inverse agonist at human GLP-1 receptor; P43220; Potency, µM (highest dose often 38.3 µM), for the others: at the highest dose activity change, negative = inhibition, most hits filed as inhibitors; actives 1.6% (n = 410,000); HEK293 GLP-1R CRE-luciferase, luminescence, 24 h; GLP-1R form is constitutively active; AID 624417; also: potency is read from the fitted curve at half-maximal effect; % is scaled to controls: 0 for no effect and ±100 for the full control effect; nearly all actives have a fitted effect of over 55% in size
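Inverse agonism was detected as reduced cAMP-driven luciferase luminescence after 24 h compound treatment. The cells were HEK293 clones expressing constitutively active human GLP-1R with the reporter. Reporter-only and GPR119 cell lines served as counterscreen controls.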
HEK293 tox = cytotoxicity counter-screen for GLP-1 receptor inverse agonists | Potency, µM (titrated, usually from 38.3 µM), inactives show at the highest dose activity change, negative = inhibition, hits mostly inhibitors | HEK293 cAMP-luciferase reporter cells, luminescence, 24 h | AID 624418 | actives 0.13% (n = 410,000);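 also: loss of luciferase light is scored as toxicity; potency is read from the fitted curve at half-maximal effect; % is scaled to controls: 0 for no effect and ±100 for the full control effect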
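1536-well qHTS counterscreen of the MLSMR; 200 cells/uL, 12 h pre-incubation, 23 nL cpd, 24 h at 37 deg C 5% CO2, luciferase detection reagent, 12 min RT, luminescence. Inhibition = undesired.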
An asterisk follows results filed as active; ? = inconclusive; . = no result shown; ! = not confirmed by another sample. A selection: hits, their analogues and other compounds. The true share with any hit is near 2.8%. Unless noted, calls follow the shape of the dose curve; as a rule, active = well fitted curve in the direction sought with a large enough effect; inconclusive = small, poorly fitted or top-dose-only effect, or another doubt; inactive = no such curve, though single readings can be large; an effect the other way counts as inactive or inconclusive.

SMILES	KCNH2 3.1 inh	GLS inhibitor	KCNH2 WT inh	GLP-1R agonist	GLP1R inv ag	HEK293 tox
Cc1cc(C)nc(N/N=C/c2ccccc2OCc2cccc(Br)c2)n1	-1	0%	-10	7%	3.5µM*	4µM*
O=C1c2cccc(NCCCNCCO)c2C(=O)c2cccc(NCCCNCCO)c21	13	10%	-13	-15%	?	7.9µM*
CCOc1ccc(NC(=O)c2sc(-n3nc(C)c(CCC(C)C)c3C)nc2C)cc1	.	-1%	.	.	10%	8%
CN1CCN(c2ccccc2NC(=O)c2cc(Br)ccc2Cl)CC1	-87*	10%	-23	-13%	?	5%
COc1cc2[nH]c(=O)n(Cc3ccc(C(=O)N4CCN(c5cccc(C)c5C)CC4)cc3)c(=O)c2cc1OC	.	2%	.	1%	-11%	4%
O=c1c2ccccc2ncn1-c1ccc([N+](=O)[O-])cc1[N+](=O)[O-]	2	3%	9	0%	5.6µM*	-24%
COC(=O)c1ccc(NC(=O)CC2C(=O)N(c3cccc(OC)c3)C(=O)N2Cc2cccs2)cc1 (configuration not stated)	.	2%	.	.	1%	1%
O=C(c1ccc(-c2cccc([N+](=O)[O-])c2)o1)N1CCN(c2ccc([N+](=O)[O-])cc2)CC1	-116*	4%	-111*	-13%	2%	-2%
CCN1CC(CN(C)Cc2cn(-c3ccc(C)cc3)nc2-c2ccc(F)cc2)CC1=O (configuration not stated)	17	-4%	11	13%	?	4%
COc1ccc(OC)c(Nc2c3c(nc4ccccc24)CCC3)c1	-16	0%	44	?	?	?
Cc1cc(OCc2cccc(Cl)c2)c(C)cc1CN1CCOCC1	-71*	-18%	8	-4%	?	-4%
CCOn1c(=O)c(-c2ccc(C)cc2)[n+]([O-])c2ccccc21	-84*	-15%	1	12%	14%	-2%
Cc1cc(Cl)ccc1OCC(O)CNCCc1ccc(S(N)(=O)=O)cc1 (configuration not stated)	-98*	2%	?	-3%	?	-12%
CCN(c1ccccc1)S(=O)(=O)c1cccc(C(=O)NCC2(N(C)C)CCCCC2)c1	0	13%	38	-2%	10µM*	-1%
CCOc1ccc(NC(=O)CSc2oc(-c3ccc(F)cc3)nc2S(=O)(=O)c2ccc(C)cc2)cc1	.	5%	.	.	7%	-3%
Cc1nn2c(N3CCN(C4CCCC4)CC3)cc(C(C)(C)C)nc2c1-c1ccccc1	1	-15%	-5	-6%	5%	14%
O=[N+]([O-])c1ccc2c(c1)C(N1CCOCC1)/C(=C/COc1ccc3ccccc3c1Br)O2 (configuration not stated)	-10	10%	4	-4%	2.8µM*	0%
Cc1cc(=O)oc2cc(OCC(=O)Nc3ccc(N4CCC(C)CC4)cc3)ccc12	-18	-1%	-8	-3%	3%	-16%
C[n+]1cn(/N=C/c2ccccc2)c2ccccc21	5	1%	-4	4%	2%	16%
CN1CCCN(C(=O)/C=C/c2ccc(Cl)cc2Cl)CC1	-14	6%	43	-7%	7.9µM*	?
Cc1ccc(C(=O)N/C(=C\c2ccc(F)cc2)C(=O)NCCCn2ccnc2)cc1	-114*	-1%	-95*	7%	4%	-4%
Cc1ccc(N2CC(C(=O)N3CCCCC3)CC2=O)cc1C (configuration not stated)	4	0%	-13	2%	6%	15%
Cc1onc(-c2c(Cl)cccc2Cl)c1C(=O)N[C@@H]1C(=O)N2[C@@H]1SC(C)(C)[C@@H]2C(=O)O	1	10µM*!	12	24%	11%	-1%
COc1ccc(C(=O)O/N=C(\N)Cc2ccc(Cl)cc2)cc1OC	-7	6%	2	8%	7.9µM*	?
COc1ccc(C(=O)/C=C2/C(=O)Nc3ccccc32)cc1	-10	11%	-2	-2%	?	?
SMILES	KCNH2 3.1 inh	GLS inhibitor	KCNH2 WT inh	GLP-1R agonist	GLP1R inv ag	HEK293 tox
COc1ccc(NC(=O)CN(C)CC(=O)Nc2cccc(F)c2)cc1Cl	-9	-11%	-14	22%	10µM*	-14%
CN(C)CCN(C(=O)c1ccc2ccccc2c1)c1nc2ccc(F)cc2s1	12	-2%	-3	-1%	-16%	-17%
O=C(CNC(=O)c1ccco1)NNC(=O)c1n[nH]c(=O)c2ccccc12	-11	3%	-3	3%	2%	-6%
CCn1cc(CN2CCC(C(=O)Nc3cccc(-c4cccc(F)c4)c3)CC2)cn1	-46	2%	30	0%	?	5%
Cc1cccn2c(=O)c3cc(C(=O)NC(C)C)n(C)c3nc12	.	2%	.	.	18%	-11%
Cc1ccc(S(=O)(=O)N2CCC(c3nnc(-c4cccc(C)c4)o3)CC2)cc1	.	7%	.	.	?	2%
CCOc1ccc(C2=NC(c3cccs3)=Nc3ccc(CC)cc3N2)cc1OCC	.	4%	.	.	?	-6%
CC(C)CN1CCNC(=O)C1CC(=O)NCCc1cnn(-c2ccccc2)c1 (configuration not stated)	-114*	19%	3	3%	-16%	-6%
Cc1cc(SCC(=O)N/N=C/c2ccccc2C(=O)O)c(C)cc1Br	8	2%	-7	6%	-34%	6%
COc1cc(/C=N/NS(=O)(=O)c2ccc3ccccc3c2)ccc1OCc1ccc(C(=O)O)cc1	0	3%	-4	-9%	2.5µM*	5%
O=c1c(=O)n(O)c2ccccc2n1O	14	13µM*	0	-1%	7%	-2%
CC(C)C[C@H]1CNC(=S)N1CC1CCN(CCCCc2ccccc2)CC1	-71*	-1%	12	-3%	?	-8%
COC(=O)c1cc(NC(=O)c2cc(-c3ccccc3Cl)oc2C(F)(F)F)ccc1N1CCOCC1	2	0%	-12	13%	4µM*	-29%
Cc1ccc(Cl)cc1NC(=O)c1sc(-n2nc(C)c(Cc3ccc4c(c3)OCO4)c2C)nc1C	.	7%	.	.	5%	7%
O=[N+]([O-])c1cc(-c2csc(NCCc3nc4cc(Cl)c(N5CCCCC5)cc4n3CCCO)n2)ccc1Cl	-38	15%	-8	-1%	2.2µM*	-20%
O=[N+]([O-])CC(c1ccc(F)cc1)c1c[nH]c2ccccc12 (configuration not stated)	-13	-7%	0	3%	7.1µM*	-26%
Cc1cc(N2CCN(C)CC2)nc2ccc(NC(=O)Nc3cccc(Cl)c3)cc12	.	13%	.	.	10µM*	?
